Shown are actives, neighbours in structure and some others; about 4.1% of the full set was active somewhere.
CaV13 ICDI inh: Primary screen for inhibitors of IQ motif and Ca2+-dependent inactivation inhibitor domain binding in CACNA1D, Förster resonance energy transfer in living cells, …. actives 0.098% (n = 340,000). HEK cells, CFP/YFP FRET ICDI-IQ, plate reader, 10 min; percent FRET-ratio fall versus neutral wells. inhibition, % at 12.3 µM;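 active = mean replicate inhibition of at least 30% and at least 1% of replicates passing that level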;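 note: 0% = median of the neutral control wells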
IDE cell inh: human IDE inhibitors in live cells, primary screen, fluorescence polarization, HEK cells, FAbetaB substrate; Insulin-degrading enzyme (Homo sapiens), P14735; FAbetaB cleavage; inhibition, % at 5.59 µM; actives 0.41% (n = 320,000);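 active = percent inhibition above the average of all tested compounds plus 3 SD, set per screening campaign, cut at about 16% in these data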;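 note: IDE supplied by intact live HEK cells; FP after avidin binding of uncleaved biotin substrate so inhibition keeps polarization high; 0% = DMSO wells and 100% = 60 µM reference IDE inhibitor Ii1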
ALR inh: inhibitors of human ALR sulfhydryl oxidase, primary screen, biochemical, H2O2 detection, HRP-luminol luminescence, single point; purified ALR, DTT oxidation; actives 3.8% (n = 290,000); AID 485317, 2010; inhibition, % (test concentration not listed); FAD-linked sulfhydryl oxidase ALR (Homo sapiens), P55789;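 active = mean replicate inhibition above about 79%, with every replicate also reaching it, limit read from the data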
Target sequence (P55789 whole entry, looked up): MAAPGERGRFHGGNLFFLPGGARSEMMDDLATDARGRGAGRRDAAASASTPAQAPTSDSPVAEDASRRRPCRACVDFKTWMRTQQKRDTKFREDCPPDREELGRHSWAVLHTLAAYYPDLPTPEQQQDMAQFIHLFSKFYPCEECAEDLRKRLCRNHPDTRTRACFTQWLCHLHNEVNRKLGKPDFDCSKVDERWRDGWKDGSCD
M18AAP inhibitor: PfM18AAP inhibitors, malaria aminopeptidase, primary screen, biochemical, QFRET, recombinant enzyme. M18 aspartyl aminopeptidase (Plasmodium falciparum 3D7). H-Glu-NHMec fluorogenic cleavage. inhibition, % at 7.35 µM. actives 1.2% (n = 290,000). AID 1822, 2009;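 active = inhibition above the campaign mean inhibition over all tested compounds plus 3 SD, cut at about 28% in these data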;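 note: 0% = plate median of test compound wells and 100% = 2 mM ZnCl2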
PolyA inhibitor: polyadenylation inhibitors in yeast reporter cells, primary screen, luminescence, S. cerevisiae. S. cerevisiae SKY197-pL101 polyadenylation reporter, beta-gal luminescence; efflux-impaired pdr1/pdr3 knockout yeast; score 100 = 6 SD above DMSO. activity score, % at 12 µM. actives 0.02% (n = 300,000);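 active = lowest replicate activity score at least 50, where 100 means six control SD above control mean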;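 note: yeast exposed to compound for 9 h at 30 °C; higher score means more reporter readthrough which indicates perturbed polyadenylation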
IDE cell activ: human IDE activators in live cells, primary screen, fluorescence polarization, HEK cells, FAbeta-B substrate; AID 493087, 2011; Insulin-degrading enzyme (Homo sapiens), P14735; FAbeta-B cleavage; 0% vehicle, 100% cell-free pure enzyme wells; actives 0.073% (n = 340,000); activation, % at 5.96 µM;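 active = activation above the mean of all tested compounds plus 3 SD, set per screening campaign, cut at about 17% in these data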
The depositor's hits bear a star; · = no result given.

SMILES	CaV13 ICDI inh	IDE cell inh	ALR inh	M18AAP inhibitor	PolyA inhibitor	IDE cell activ
COc1cccc(N2CCN(C(=O)CCSCc3ccccc3F)CC2)c1	-7	3	97*	2	-12	-6
O=C(NC(=S)NNC(=O)[C@H]1C[C@@H]1c1ccccc1)c1cccc(F)c1	-5	2	98*	9	-50	7
Nc1cccc2c1C(=O)N(C(=O)/C=C/c1cccc(F)c1)C2=O	-93	-5	98*	-7	13	2
O=C(CN1C(=O)C2C3C=CC(C3)C2C1=O)OCC(=O)c1ccc(Cl)cc1 (stereo unspecified)	-6	·	·	-3	0	-2
COC1(OC)N=C(NC(=O)Nc2ccccc2)C2(C#N)C(c3ccccc3)C12C#N (stereo unspecified)	·	2	99*	8	-5	-1
O=C(NCc1cccs1)C1CCCN1C(=O)Nc1ccccc1Cl (stereo unspecified)	-4	2	-16	4	5	4
CCCCN1C[C@H](CO)Oc2cccc(F)c2S1(=O)=O	-10	·	·	·	·	4
NNc1ccc(Cl)nn1	-2	-4	-2	29*	21	6
COc1ccc(-c2nc(-c3ccccc3)ncc2S(C)(=O)=O)cc1	19	3	-11	-1	-6	4
CCOC(=O)C(NC(=O)c1cccc(Cl)c1)(OCc1ccccc1)C(F)(F)F (stereo unspecified)	-3	-1	-2	1	-4	-2
CC(C(=O)NN=C(c1ccccc1)c1ccccc1)N1CCOCC1 (stereo unspecified)	·	1	·	1	-11	6
Cc1ccc(-c2nc(C#N)c(NCCN3CCCCC3)o2)cc1	-4	-6	92*	-3	18	-3
Cc1ccc(CNc2ncnc(N)c2[N+](=O)[O-])cc1	-2	7	-2	-4	0	6
COc1cc(C)c(C(=O)Oc2cc(C)c(C(=O)O)c(O)c2C)c(O)c1C(=O)O	·	8	22	·	-6	5
CCn1c(CCn2c3ccccc3c3ccccc32)n[nH]c1=S	-3	2	88*	11	0	-3
Cc1ccc2nc(NC(=O)CSc3nncc(=O)n3N)sc2c1	-3	8	99*	10	6	2
CCOC(=O)c1cc2c(=O)n3cccc(C)c3nc2n(Cc2ccco2)c1=NC(=O)c1ccccc1	-11	0	89*	3	9	1
O=C(c1cccc2nccnc12)N1CCCC(Nc2ccc(F)c(F)c2)C1 (stereo unspecified)	-3	-7	7	-2	11	0
N#CC1(c2ccccc2)CCCN1C(=O)c1ccc(Br)o1 (stereo unspecified)	-7	0	-5	-1	12	-4
COc1ccccc1CNCC(=O)Nc1ccc(N2CCOCC2)cc1	-3	8	99*	-7	15	4
CC(=O)NCCN=C(C)c1sc2ccccc2c1O	·	8	11	8	8	-1
Cc1cnc(=O)[nH]c1SCC(=O)c1ccc(F)cc1	-14	4	99*	28	-6	-6
C=CCn1c(=NC(=O)CN2C(=O)CCC2=O)sc2cc(S(N)(=O)=O)ccc21	-3	6	98*	-4	9	3
OCCNc1ncnc2c1cnn2Cc1ccccc1	-4	·	1	2	-1	-2
Cc1csc(NC(=O)CSc2ncc(-c3ccccc3)[nH]2)n1	-3	-3	59	3	-9	-3
SMILES	CaV13 ICDI inh	IDE cell inh	ALR inh	M18AAP inhibitor	PolyA inhibitor	IDE cell activ
CCN(CC)CCN1CCn2c3c(c4cc(C)ccc42)CCCC31 (stereo unspecified)	-30	9	99*	5	7	-2
OCCC1CN(Cc2cccc3c2OCO3)CCN1Cc1ccccc1 (stereo unspecified)	-4	8	6	1	13	3
Nc1ccn(CCCN2CCN(C(=O)C3CC3)CC2)c(=O)n1	-2	·	·	·	·	·
COc1ccc(C)cc1S(=O)(=O)N(C)CC(=O)N1CCN(c2ccccc2)CC1	-4	4	36	0	-2	3
C=CCN(c1ccccc1)S(=O)(=O)c1cc2c(cc1C)N(C)CCO2	10	-7	97*	5	0	0
CCCNC(=O)CSCc1nc(-c2ccc(SC)cc2)oc1C	-17	-2	99*	3	-12	-4
COc1cc(C)c(/C=C(\C#N)C(=O)Nc2cccc(C)c2)cc1C(C)C	-5	2	-3	-1	1	3
N#CC1=C(SCC(=O)Nc2ccc(C(=O)O)cc2)NC(=O)CC1c1ccco1 (stereo unspecified)	-2	4	98*	8	-9	7
CCn1c(SCc2nc3sc(C(=O)O)c(C)c3c(=O)[nH]2)nc2ccccc21	-7	5	98*	33*	7	2
Cc1cc(Oc2ccc(-c3nnc(-c4ccccc4)o3)cc2[N+](=O)[O-])ccc1Cl	-6	3	-8	-3	10	3
COC(=O)c1c(NC(=O)C2CC=CCC2C(=O)O)sc2c1CCCCC2 (stereo unspecified)	·	-1	6	29*	0	3
COc1ccc2c(c1O)C(=O)c1ccccc1C2=O	·	-2	-20	0	20	·
Cc1cccc(NC(=S)Nc2ccccn2)c1	-5	12	-6	11	-9	6
CCCCCCCc1c(C)nc(N2CCOCC2)[nH]c1=O	-4	2	-7	-3	-4	-2
COc1ccc(NC(=O)CSc2nc3c(c(=O)n(C)c(=O)n3C)n2C)c(OC)c1	-5	6	3	4	2	4
CC(C)C[C@@H](CNCC(=O)[C@H](CC(=O)O)NC(=O)c1[nH]cnc1C(=O)N[C@H](CN)CC(C)C)NC(=O)c1nc[nH]c1C(=O)N[C@@H](Cc1ccccc1)C(=O)O	-9	·	·	·	·	-1
CC(=O)c1ccc(NC(=O)NCc2ccc(F)cc2)cc1	10	-2	-7	5	-4	2
O=C(Nc1ccc(Oc2ccccc2)cc1)C1CCN(c2c3c(nc4ncnn24)CCC3)CC1	-5	5	·	-8	-10	-2
CN(C)Cc1c(O)ccc2c(=O)c(-c3ccc(Cl)cc3)coc12	-5	-4	11	-11	-10	-3
CC(=O)c1ccc(NC(=S)NNC(=O)c2ccccc2[N+](=O)[O-])cc1	-2	-1	93*	13	-11	6
CCC1Oc2ccccc2C(=O)N(CC(=O)c2ccc3c(c2)OCCO3)C1=O (stereo unspecified)	-6	2	-3	-1	-30	7
COc1cc(CN(C(=O)c2cccs2)C2CCS(=O)(=O)C2)cc(OC)c1OC (stereo unspecified)	-2	7	-8	8	18	4

Screens deposited in PubChem by several laboratories.
